Test [1] in a line: A CellTox Green Cytotoxicity Assay to monitor cytotoxicity in HepG2 cells - 8 hour (AID 1224890). Further: nearly all actives have a fitted effect of over 45% in size. The essentials: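 First, HepG2 cells (600/well) mixed with reagent were plated; second, after 5 h at 37 C they received compounds via pintool; third, fluorescence was measured at 0 h through 40 h at 8 h intervals.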
For test [2], the target named is Estrogen receptor (Homo sapiens) (UniProt P03372). Description: qHTS assay to identify small molecule antagonists of the estrogen receptor alpha (ER-alpha) signaling pathway using the BG1 cell line in the presence of 0.1 nM 17-beta-estradiol (AID 1259244). Further: nearly all actives have a fitted effect of over 50% in size. The essentials:
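Reporter is a stably transfected luciferase under four estrogen responsive elements in VM7Luc4E2 cells expressing native full-length ER-alpha; inhibition of 0.1 nM (final) 17beta-estradiol-driven signal over 22 h is read by luminescence.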

A short description of test [3]: qHTS assay to identify small molecule HDAC inhibitors (AID 1259364). Further: potency means the concentration at half of the fitted maximal effect.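 Further: wild-type HCT-116 cells with endogenous class I/II HDAC activity; nearly all actives have a fitted effect of over 45% in size.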 The essentials:
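Quantitative high-throughput format: overnight-seeded HCT-116 cells got compounds for 2 hr at 37C; HDAC-Glo I/II reagent added, 30 min RT, luminescence measured.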
On the technique in general: In qHTS, concentration-response curves come from the screen itself.

Test [4] can be described thus: qHTS assay to identify small molecule HDAC inhibitors - cell viability counter screen (AID 1259365). Further: series mostly up to about 92 µM; nearly all actives have a fitted effect of over 50% in size. The essentials:
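Wild-type HCT-116 cells, 1,500/well, cultured overnight, then compound-treated 2 h at 37 C. Viability measured as ATP luminescence with CellTiter-Glo after 30 min at room temperature.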

Test [5] can be described thus: qHTS assay to identify small molecule agonists of the sonic hedgehog signaling (Shh) pathway - cell viability counter screen (AID 1259366). Further: nearly all actives have a fitted effect of over 50% in size. The essentials: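 NIH/3T3-derived Gli1-Luc reporter cells, 2,000 per well, received compound after 4 h and were treated about 23 h at 37C. Viability measured in the same wells by CellTiter-Fluor fluorescence after 1 h.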
Test [6] can be described thus: qHTS assay to identify small molecule antagonists of the sonic hedgehog signaling (Shh) pathway - cell viability counter screen (AID 1259367). Further: nearly all actives have a fitted effect of over 55% in size. Put shortly:
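Viability was read by CellTiter-Fluor fluorescence in the same wells, reagent added 23 hr into compound treatment and incubated 1 hr at 37C. The 3T3 Gli1-Luc reporter cells (2,000/well) received conditioned medium after compound and ran 24 hr.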

Test [7] can be described thus: qHTS assay to identify small molecule agonists of the sonic hedgehog signaling (Shh) pathway (AID 1259368; calls by dose curve;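 further: NIH/3T3-derived 3T3Gli1-Luc cells carrying a stable Gli1-driven firefly luciferase reporter; series mostly up to about 92 µM; nearly all actives have a fitted effect of over 15% in size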). Put shortly:
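Quantitative high-throughput format using a Gli1-driven firefly luciferase reporter line derived from NIH/3T3 cells. After a 24 hr compound treatment at 37 C and 5% CO2, luminescence reported Gli1 response element activity.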

Test [8] in a line: qHTS assay to identify small molecule antagonists of the sonic hedgehog signaling (Shh) pathway (AID 1259369; calls by dose curve; further: nearly all actives have a fitted effect of over 45% in size). Put shortly:
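Stable Gli1-Luc reporter NIH/3T3 clone; quantitative HTS in stimulated mode with conditioned medium. Luminescence measured after 24hr compound treatment at 37 C.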

The target in test [9] is Estrogen receptor beta (Homo sapiens) (UniProt Q92731). Description: qHTS assay to identify small molecule agonists of the estrogen receptor beta (ER-beta) signaling pathway (AID 1259377; active means well fitted activation curve with a large enough effect in the signal ratio in the repeat runs, not every such curve was filed as active; the % refers to the signal ratio). Put shortly: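 ER-beta-UAS-bla HEK293T cells in medium with 2% charcoal-stripped FBS were exposed to compounds for 16 h at 37C. Beta-lactamase reporter activity was read as fluorescence after 2 h with LiveBLAzer B/G FRET substrate at room temperature.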

The target is the same in test [10]. Description: qHTS assay to identify small molecule antagonists of the estrogen receptor beta (ER-beta) signaling pathway (AID 1259378; active means well fitted inhibition curve with a large enough effect in the signal ratio in the repeat runs, not every such curve was filed as active; the % refers to the signal ratio). The essentials: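 Antagonist mode: compounds added to beta-lactamase reporter HEK293T ER-beta-UAS cells stimulated with E2 (1nM final), 16 hr at 37C. LiveBLAzer B/G FRET substrate, 2 hours room temperature, fluorescence read-out.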

Test [11] can be described thus: qHTS assay to identify small molecule agonists of the androgen receptor (AR) signaling pathway in the presence of an antagonist - cell viability counter screen (AID 1259379).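 Further: MDA-kb2 human breast cancer cells carrying an MMTV luciferase reporter; series mostly up to about 92 µM; nearly all actives have a fitted effect of over 25% in size.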 Put shortly:
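Nilutamide-containing (3.0uM final) MDA-kb2 cultures, 3,000 cells/well, were treated with compounds across 15 concentrations. After 16 hr at 37C with no CO2, cell viability was determined by CellTiter-Fluor fluorescence in the luciferase assay wells.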

Test [12] can be described thus: qHTS assay to identify small molecule agonists of the estrogen receptor beta (ER-beta) signaling pathway - cell viability counter screen (AID 1259380). Further: nearly all actives have a fitted effect of over 30% in size. Put shortly:
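Steps: plate ER-beta-UAS-bla HEK293T cells, rest 6 hr; add compounds in DMSO; incubate 16 hr at 37C, 5% CO2; add FRET substrate 2 hr; add CellTiter-Glo, wait 30 min at room temperature; read luminescence.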

Test [13] can be described thus: qHTS assay to identify small molecule antagonists of the estrogen receptor beta (ER-beta) signaling pathway - cell viability counter screen (AID 1259382).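 Further: HEK293T cells carrying ER-beta-UAS-bla reporter stimulated with estradiol; series mostly up to about 92 µM; nearly all actives have a fitted effect of over 55% in size.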 Put shortly:
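Viability is scored by CellTiter-Glo luminescence (30 min, room temperature) in ER-beta-UAS-bla HEK293T wells already read for reporter fluorescence. Compound exposure lasts 16 hr at 37C alongside 1nM 17-beta-estradiol in charcoal-stripped serum medium.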

The nature of test [14]: qHTS assay to identify small molecule agonists or antagonists of the thyroid stimulating hormone receptor (TSHR) signaling pathway - wild type cell line counter screen (AID 1259384; calls by dose curve). Put shortly:
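Counter screen in untransfected Hek293: compounds (15-point titration, triplicate) plus phosphodiesterase inhibitor Ro20-1724 added after 18 h plating; 30 min RT. Intracellular cAMP via competitive d2/cryptate immunoassay, 1 h incubation.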

Test [15] in a line: qHTS assay to identify small molecule antagonists of the androgen receptor (AR) signaling pathway using the MDA cell line in the presence of 0.5 nM R1881 - cell viability counter screen (AID 1259242). Further: nearly all actives have a fitted effect of over 45% in size. Put shortly: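 qHTS format. MDA-kb2 (MMTV-luc, AR/GR responsive) + cpd + 0.5 nM R1881 final, 16 hr 37C/0% CO2 → CellTiter-Fluor 30 min → fluorescence intensity.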
Test [16] concerns the target Androgen receptor (Homo sapiens) (UniProt P10275). Description: qHTS assay to identify small molecule antagonists of the androgen receptor (AR) signaling pathway using the MDA cell line in the presence of 0.5 nM R1881 (AID 1259243). Further: nearly all actives have a fitted effect of over 50% in size. The essentials: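 Antagonist mode quantitative HTS in MDA-kb2 MMTV-luciferase cells, agonist R1881 at 0.5 nM final, 16 hr exposure at 37C and 0% CO2, luminescent detection.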

Test [17] shares this target. Description: qHTS assay to identify small molecule agonists of the androgen receptor (AR) signaling pathway in the presence of an antagonist (AID 1259381; calls by dose curve; further: nearly all actives have a fitted effect of over 15% in size). The essentials:
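Reporter-gene luminescence from MDA-kb2 cells exposed 16hr at 37C (0% CO2) to 15-point compound titrations with 3.0uM final nilutamide as AR antagonist.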

Test [18] is described as follows: qHTS assay to identify small molecule phospholipidosis (PLD) inducers (AID 1259344; active means well fitted curve in the direction sought with a large enough effect; an effect the other way counts as inactive or inconclusive). The essentials: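 Phospholipid accumulation was scored by imaging: fixed, Hoechst-counterstained HepG2 cells stained with LipidTOX Red after 24 h compound exposure at 37 C. Read-outs were pit count and pit intensity per well or per cell, with amiodarone and DMSO controls.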
Test [19] deals with Estrogen receptor (Homo sapiens) (UniProt P03372). Briefly: qHTS assay to identify small molecule agonists of the estrogen receptor alpha (ER-alpha) signaling pathway in the presence of an antagonist (AID 1259383; calls by dose curve; further: top concentration of the series differs between compounds; nearly all actives have a fitted effect of over 15% in size). The essentials: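 Readout was ERE-driven luciferase luminescence in VM7Luc4E2 cells, which express full-length ER-alpha endogenously. Compounds were tested at 15 concentrations for 22hr alongside 10.0nM ICI-182,780 (final concentration).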

Results filed as inconclusive are left out. Calls of active or inactive are those of the source. Unless noted, the call rests on the fitted dose curve; in most records, active means well fitted curve in the direction sought with a large enough effect in the repeat runs; inconclusive means weak or mixed curves; inactive means no such curve, though single readings can be large; an effect the other way counts as inactive or inconclusive.

Sequence of Estrogen receptor beta (Homo sapiens) (Q92731 whole entry, looked up): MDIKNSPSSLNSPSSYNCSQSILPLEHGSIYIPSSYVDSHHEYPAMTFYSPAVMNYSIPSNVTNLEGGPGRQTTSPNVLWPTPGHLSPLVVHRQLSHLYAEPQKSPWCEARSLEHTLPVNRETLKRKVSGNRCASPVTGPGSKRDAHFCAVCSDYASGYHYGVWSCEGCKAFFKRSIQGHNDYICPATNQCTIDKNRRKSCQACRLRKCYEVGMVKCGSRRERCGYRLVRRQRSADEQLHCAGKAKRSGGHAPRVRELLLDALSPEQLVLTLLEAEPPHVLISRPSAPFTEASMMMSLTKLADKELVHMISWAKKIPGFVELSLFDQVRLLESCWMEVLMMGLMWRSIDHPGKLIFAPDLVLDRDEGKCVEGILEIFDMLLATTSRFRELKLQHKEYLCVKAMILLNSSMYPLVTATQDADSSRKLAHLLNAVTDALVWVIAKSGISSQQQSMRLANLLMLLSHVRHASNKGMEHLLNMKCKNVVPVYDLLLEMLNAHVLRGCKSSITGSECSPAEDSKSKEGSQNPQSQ
Sequence of Androgen receptor (Homo sapiens) (P10275 whole entry, looked up): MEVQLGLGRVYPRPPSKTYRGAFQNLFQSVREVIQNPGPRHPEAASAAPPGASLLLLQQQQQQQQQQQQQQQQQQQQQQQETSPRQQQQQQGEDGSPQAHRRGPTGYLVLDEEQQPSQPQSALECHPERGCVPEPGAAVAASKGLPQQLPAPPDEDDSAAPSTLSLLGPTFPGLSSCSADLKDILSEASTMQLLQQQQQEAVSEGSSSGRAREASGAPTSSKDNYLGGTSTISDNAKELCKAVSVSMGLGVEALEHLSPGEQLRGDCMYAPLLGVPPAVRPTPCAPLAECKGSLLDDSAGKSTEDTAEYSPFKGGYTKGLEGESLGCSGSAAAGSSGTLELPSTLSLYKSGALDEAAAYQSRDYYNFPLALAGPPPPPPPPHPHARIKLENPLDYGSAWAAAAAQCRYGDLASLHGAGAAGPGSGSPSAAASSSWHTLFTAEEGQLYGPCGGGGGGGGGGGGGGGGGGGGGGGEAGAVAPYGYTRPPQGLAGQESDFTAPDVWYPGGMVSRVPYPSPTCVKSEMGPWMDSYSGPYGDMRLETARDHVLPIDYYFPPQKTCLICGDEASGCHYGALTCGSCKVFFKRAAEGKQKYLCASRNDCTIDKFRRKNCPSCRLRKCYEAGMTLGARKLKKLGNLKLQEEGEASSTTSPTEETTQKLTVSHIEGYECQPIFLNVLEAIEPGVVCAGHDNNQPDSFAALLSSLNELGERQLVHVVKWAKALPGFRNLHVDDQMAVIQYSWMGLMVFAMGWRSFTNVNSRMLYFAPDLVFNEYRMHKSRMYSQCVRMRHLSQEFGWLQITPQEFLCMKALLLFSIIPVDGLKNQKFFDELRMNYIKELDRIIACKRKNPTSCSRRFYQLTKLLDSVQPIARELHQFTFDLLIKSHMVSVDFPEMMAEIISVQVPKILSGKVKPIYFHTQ
Sequence of Estrogen receptor (Homo sapiens) (P03372 whole entry, looked up): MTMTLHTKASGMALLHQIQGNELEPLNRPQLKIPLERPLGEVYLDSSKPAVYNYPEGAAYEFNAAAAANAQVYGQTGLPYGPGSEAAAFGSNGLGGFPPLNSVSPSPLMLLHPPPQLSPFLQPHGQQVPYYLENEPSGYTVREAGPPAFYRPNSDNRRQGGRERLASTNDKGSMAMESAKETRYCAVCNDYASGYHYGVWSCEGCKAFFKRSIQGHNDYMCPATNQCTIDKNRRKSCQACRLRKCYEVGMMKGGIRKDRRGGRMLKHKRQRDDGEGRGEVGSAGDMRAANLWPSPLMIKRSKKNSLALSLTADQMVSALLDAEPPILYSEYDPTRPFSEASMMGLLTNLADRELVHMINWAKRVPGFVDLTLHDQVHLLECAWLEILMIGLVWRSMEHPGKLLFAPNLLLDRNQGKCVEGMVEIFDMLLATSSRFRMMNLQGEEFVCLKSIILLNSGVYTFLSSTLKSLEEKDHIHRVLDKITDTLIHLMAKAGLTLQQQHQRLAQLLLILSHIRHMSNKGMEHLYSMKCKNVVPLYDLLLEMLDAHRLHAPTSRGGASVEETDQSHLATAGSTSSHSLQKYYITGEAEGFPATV

In the case of `CCc1ccccc1CC`, the call in [1], in test [4], in test [7], in test [13] and in [14] was inactive. In addition, the Potency entry in test [2], in test [3], in test [5], in [6], in test [8] and in test [9] was “inactive” in each case. In addition, the Potency result in test [10], in [11] and in test [12] was “inactive” in each case.
In the case of `CC(=O)OC1CC(C)OC(C)O1` (stereo unspecified), the compound was called inactive in [1], in test [4], in test [7] and in test [13]. For the same compound, the Potency result in test [3], in test [5], in test [6], in [8], in [9] and in [10] was “inactive” each time. The Potency entry in test [11] and in test [12] was “inactive” in each case.
`O=C(OCC1CCC2OC2C1)C1CCC2OC2C1` (stereo unspecified): the compound was called inactive in test [1], in test [4], in test [7], in [13] and in [14]. Besides, the Potency result in [15], in test [2], in test [3], in test [8], in test [11] and in test [12] was “inactive” throughout.
As to `CCCCCCCCCCCC(=O)OC`, the call in test [1], in test [4], in test [7], in [13] and in test [14] was inactive. Also, the Potency result in test [2], in [3], in [5], in [6], in test [8] and in test [9] was “inactive” throughout. Also, the Potency result in [11] and in test [12] was “inactive” each time.
As for `Cc1ccc([N+](=O)[O-])cc1S(=O)(=O)O`, the outcome in test [1], in test [4], in test [7], in [13] and in test [14] was inactive. Moreover, the Potency entry in test [16], in test [2], in test [3], in test [5], in test [6] and in test [9] was “inactive” in each case. The Potency result in test [11], in test [12] and in test [17] was “inactive” each time.
In the case of `O=C1c2ccccc2CCc2ccccc21`, the compound was called inactive in [1], in test [4], in [7], in [13] and in test [14]. For the same compound, the Potency entry in test [15], in [5], in test [6], in test [9], in [10] and in test [11] was “inactive” throughout. Moreover, in test [12], the Potency entry was “inactive”. Also, in test [3], the Potency was 27.9 µM (active).
Take `NCCNCCN`: the call in [1], in test [18], in test [4], in test [7] and in [13] was inactive. Moreover, the Potency entry in test [15], in test [3], in [5], in test [6], in [9] and in test [10] was “inactive” throughout. Also, the Potency entry in test [11] and in test [12] was “inactive” throughout.
As for `CCCCCCCC=O`, the outcome in test [1], in test [4], in [7] and in [13] was inactive. Also, the Potency result in test [15], in test [2], in [3], in test [5], in test [6] and in [8] was “inactive” each time. In addition, the Potency entry in test [11] and in [12] was “inactive” each time.
As to `NCCCCCCN`, the result in [1], in [4], in test [7], in [13] and in test [14] was inactive. In addition, the Potency entry in test [3], in [5], in [6], in test [8], in test [11] and in test [12] was “inactive” each time.
`CC(C)OC(=O)COc1ccc(Cl)cc1Cl`: the call in test [1], in [4], in [7], in test [13] and in test [14] was inactive. In addition, the Potency result in test [2], in test [3], in test [5], in test [6], in [8] and in test [11] was “inactive” in each case. In addition, the Potency entry in test [12] and in [19] was “inactive” throughout.
